Screens deposited in PubChem BioAssay by Broad Institute.
This is one part of a sample in which hits are shown more often than they occur.
Tgondii IFNg: blocks Toxoplasma gondii growth in the presence of IFN-gamma; Toxoplasma gondii growth in IFN-gamma-treated host cells; active compounds read low; activity change, negative = inhibition, % (test concentration not listed); 3.8% of 69,000 active; in the data active = activity change below about -70%, passing the limit was not always enough;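 note: host cells are HeLa cells infected with Toxoplasma gondii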
Active calls of the source: *; i = inactive; ! = a repeat was not active.

SMILES	Tgondii IFNg
COc1ccc(-n2ccnc2-c2cnc[nH]2)cn1	5.3
COc1cc2c(cc1CN1CCC(NC(C)=O)(c3ccc(F)cc3)CC1)CCC2	-10.7
CCCNC(=O)N1CCc2nc(-c3ccc(C)cc3)sc2C1	6.0
Cc1ccc(C(=O)N2CCC3(CC2)C(=O)NCC3c2ccccc2)cn1 (stereo not drawn)	141.6
Cc1cc2cc3c(cc2nc1SCc1nnnn1-c1ccc(Cl)cc1)OCCO3	17.8
N#C/C(=C/c1ccc(O)c(O)c1)C(=O)OCCc1cccs1	7.1
c1ccc(CNc2ncc(CN3CCC4(CCOCC4)CC3)cn2)cc1	83.5
CCOC(=O)c1nc(Nc2ccc(CC)cc2)c2ccccc2n1	-38.1
Cc1ccc(NC(=O)c2c(O)c3cccnc3n(-c3cccc(F)c3)c2=O)c(C)c1	-32.7
Cc1nn(CC(=O)N2[C@@H]3CC[C@H]2CNC(=O)C3)c(=O)c2ccccc12	-0.6
CCC(=O)NCCc1csc(-c2ccc(F)cc2)n1	100.5
COc1ccc(CC(=O)Nc2ccc3c(c2)CCC(=O)N3C)cc1Cl	-13.1
COc1cccc(S(=O)(=O)N2CCCCN3[C@@H](CO)[C@@H](c4ccc(C#CCC(C)C)cc4)[C@@H]3C2)c1	-63.5
C=C1c2cccc(O)c2C(=O)C2C(=O)[C@]3(O)C(=O)C(C(N)=O)C(=O)[C@@H](N(C)C)[C@@H]3[C@@H](O)[C@H]12 (stereo partly drawn)	-72.1*!
COc1ccc2c(c1)NC1(CCN(C(=O)Nc3ccccc3Br)CC1)c1cccn1-2	75.8
O=C(Cn1ncc2c(N3CCCCC3)ncnc21)NCc1ccncc1	-28.9
Cn1nc(-c2ccc(-c3ccnc(SCc4ccccc4)n3)s2)cc1C(F)(F)F	-97.3*
Cc1cccc(NS(=O)(=O)c2cc3c4c(c2)CCN4C(=O)CC3)c1	-38.3
CCN1C[C@@H]2C[C@H](C(=O)Nc3ccc4c(c3)OCO4)[C@@H](C1)O2	19.9
C=CCN1CC(C(=O)N2CCC(c3cc(C(C)C)n[nH]3)CC2)CC1=O (stereo not drawn)	17.8
COc1ccc(NC(=O)Nc2ccc(-c3nc(-c4ccccc4)co3)cc2)cc1	-23.4
Cc1oc(-c2ccc(Cl)cc2)nc1CSc1nc2c(=O)[nH]cnc2n1C	-2.3
COc1ccccc1NC(=O)Nc1ccc(-c2nc(-c3cccc(Br)c3)co2)cc1	-64.7
O=C(Cn1cc(Cl)cn1)N1CCC2(CC1)N=C(c1ccccc1)NC2=O	-10.4
C[N+](C)(C)CCOC(N)=O	-8.4
SMILES	Tgondii IFNg
CCOc1ccc(NC(=O)Cc2ccc(Br)cc2)cc1	41.6
CCc1ccc(CN(Cc2ccncc2)Cc2ccc(F)cc2)nc1	-0.3
CCOC(=O)n1c(=O)oc2ccccc21	52.6
c1ccc(CSc2nccc(-c3ccc4c(c3)CCO4)n2)cc1	-80.9*
COc1ccc2c3c(n(C)c2c1)[C@@H](CO)N(C(=O)CC1CC1)CC31CN(C(=O)NC(C)C)C1	128.6
O=c1nc(SCc2ccc(Cl)cc2)nc(-c2ccccc2)[nH]1	-43.6
O=C(NCCCN1CCC(N2CCCCC2)CC1)c1nnc2ccc(-c3ccccc3)nn12	-2.3
CC(C)c1noc(-c2cc(=O)n(CC(=O)Nc3cccc(Cl)c3)c3ccccc23)n1	-35.4
O=C(OCc1ccco1)c1sc2sccc2c1Cl	-50.0
Clc1cccc(N2CCN(C3=Cc4ccccc4C3)CC2)c1	38.6
CN1CCN(CCCN2c3ccccc3Sc3ccc(C(F)(F)F)cc32)CC1	-79.8*!
O=C(Nc1cccc(F)c1)N1CC(C(=O)N2CCOCC2)C2(CCOCC2)C1 (stereo not drawn)	-5.7
CN(C)C(=O)N1CCn2cc(CNC(=O)C3CCC3)nc2C1	-7.1
CNC(=O)c1ccccc1Sc1ccc2c(/C=C/c3ccccn3)n[nH]c2c1	-75.3*!
CC(Cc1cnccn1)n1cc(-c2ccnc3ccccc23)nn1 (stereo not drawn)	-10.6
Nc1nc2c(cnn2CCc2ccccc2)c2nc(-c3ccco3)nn12	-12.1
CNC(=O)[C@@H]1CC2CN(S(=O)(=O)c3ccccc3)CC2N1C(C)=O (stereo partly drawn)	31.0
COc1ccccc1OCc1cc(C(=O)N(C)Cc2cc(C)no2)no1	-9.5
COc1ccc(S(=O)(=O)Nc2ccc3c(c2)C(=O)N([C@H](C)CO)C[C@@H](C)[C@H](CN(C)S(=O)(=O)c2ccc(Cl)cc2)OCCCC[C@H](C)O3)cc1	-112.8*
CC(C)(C)c1ccc(C(=O)OCc2ccc3c(c2)OCO3)s1	-42.7
COc1ccc(OC)c(-n2c(/C=C/c3ccc4c(c3)OCO4)nc3ccccc3c2=O)c1	19.1
CCc1ccc(NC(=O)N2CCc3nc(-c4ccc(OC)c(OC)c4)sc3C2)cc1	-79.2*
CCCNC(=O)c1nc(Nc2ccc(F)cc2)c2ccccc2n1	-33.0
CC(C)S(=O)(=O)c1cscc1NC(=O)Nc1ccccc1	-1.2
Cc1ccc(C(=O)Nc2ccc(-c3nc(Cn4cc(C)cn4)c(C)o3)cc2)cc1	61.7
SMILES	Tgondii IFNg
Cc1sc[n+](CC(=O)c2ccccc2)c1C	72.1
CC(C)N(C)Cc1cc(=O)n2c(n1)CN(Cc1nccs1)CCC2	-2.0
CCN1C(=O)CCc2cc(NS(=O)(=O)c3ccc(C#N)cc3)ccc21	-101.9*
CCOc1cccc(C2c3[nH]c4ccccc4c3CCN2C(=O)c2ccc3c(c2)OCO3)c1 (stereo not drawn)	i
NC(=O)C(c1ccccc1)(c1ccc(F)cc1)c1ccc(F)cc1	14.8
c1ccc(Oc2cccc3cccnc23)nc1	70.0
CCCc1cnc(-c2cccc3[nH]ccc23)nc1	159.3
CN(C)C(=O)NCC[C@@]12CCO[C@@H]1CCN(c1ncc(F)cn1)C2	-4.2
Cc1cc(C)n(CC2(CNC(=O)c3occc3C)CC2)n1	16.1
CCN1C(=O)CCc2cc(NS(=O)(=O)c3ccc(C4CCCCC4)cc3)ccc21	-95.1*
O=C(c1ccc(-c2ccn[nH]2)cc1)N1C[C@@H]2[C@H](C1)[C@H]1CC[C@@H]2O1	5.9
CC(=O)Nc1nc(C)c(-c2ccc(Cl)c(S(=O)(=O)NCCO)c2)s1	-80.7*
O=C(NCc1ccccc1)c1c(O)c2cccnc2n(-c2ccccc2)c1=O	5.0
O=C(Nc1ccc(F)cc1F)c1c(O)c2cccnc2n(-c2ccccc2)c1=O	-43.7
CN(Cc1cc(-c2ccncc2)no1)Cc1ccc(Cl)s1	-13.1
COc1cccc(-c2ccc3c(c2)[C@H]2[C@H](CCN2C(=O)c2ccccn2)[C@H](CO)N3)c1	151.0
COCCN1C(=O)CCc2cc(NC(=O)c3cncc(Br)c3)ccc21	1.2
O=C(c1ccccc1F)N1CCC2(CC1)Nc1ccc(Cl)cc1-n1cccc12	42.8
CCC(C(=O)N1CCN(c2ncccn2)CC1)n1c2ccccc2c2cnn(C)c(=O)c21 (stereo not drawn)	-86.0*
O=C(Nc1ccc(Cl)cc1)c1c(O)c2cccnc2n(-c2cccc(F)c2)c1=O	-102.3*
COc1cc2c(cc1NC(C)=O)NC(=O)CC2c1ccnn1-c1ccccc1 (stereo not drawn)	7.0
Fc1cccc(CSc2nc(Nc3ccc4c(c3)OCO4)c3ccccc3n2)c1	-48.4
COCCC(=O)N1CCc2nc(N3CCOCC3)nc(NC(C)C)c2C1	30.5
CCCC(=O)Nc1ccc2c(c1)C(=O)N(C)[C@@H]1CC[C@@H](CC(=O)N3CCCCC3)O[C@H]1CO2	-7.9
CCn1c(-c2cc(NC(=O)c3cnccn3)n[nH]2)cc2ccc(OC)cc21	-102.7*
CC(=O)Nc1ccc(C(=O)N2CCN(C(=O)c3ccco3)CC2)cc1	-51.9
Cc1ccc(-c2nc(NC(=O)c3cc(C(C)(C)C)nn3C)sc2C)cc1Cl	-78.2*
C[C@@H](NC(=O)C[C@@H]1CC[C@@H]2[C@H](COc3ccc(NC(=O)C4CCOCC4)cc3C(=O)N2C)O1)c1ccccc1	13.0
CC[C@@H](C(=O)[C@@H](C)[C@@H](O)[C@H](C)[C@@H]1O[C@@H]([C@@H](CC)C(=O)O)CC[C@@H]1C)[C@H]1O[C@]2(C=C[C@@H](O)[C@]3(CC[C@@](C)(C4CC[C@](O)(CC)[C@H](C)O4)O3)O2)[C@H](C)C[C@@H]1C (stereo partly drawn)	-80.7*
COc1cccc(CC(=O)N2CCC3(CC2)Nc2cc(OC)ccc2-n2cccc23)c1	-33.7
